Pin1 inhibitor = qHTS Assay to Find Inhibitors of Pin1. AID 504891, 2011. Pin1 FP peptide displacement, HiFluor488, 10 min. 0.009% of 390,000 active. Potency, µM (doses to about 115 µM), for the others: top-dose activity, negative = inhibition, hits mostly inhibitors; active means well fitted inhibition curve with a large enough effect in the polarisation, with a control signal flat, not every such curve was filed as active; inconclusive means small, poorly fitted or top-dose-only effect, or effect the other way, or a change in a side signal; inactive means no such curve, though single readings can be large or run the other way; the % refers to the polarisation; further: potency means the concentration at half of the fitted maximal effect; on the % scale 0 is the no-effect control and ±100 the full control effect
Target sequence (Q13526 whole entry, looked up): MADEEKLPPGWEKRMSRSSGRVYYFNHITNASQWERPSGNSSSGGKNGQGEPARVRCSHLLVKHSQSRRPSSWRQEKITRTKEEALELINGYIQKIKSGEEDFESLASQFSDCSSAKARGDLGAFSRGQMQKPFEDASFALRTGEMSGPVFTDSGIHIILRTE
TSHR antag = Antagonists of the Thyroid Stimulating Hormone Receptor: HTS campaign. Thyrotropin receptor (Homo sapiens), P16473. TSHR-expressing cells, TSH-stimulated cAMP HTRF, 2 h; stronger effect = lower value. activity change, negative = inhibition, % at 11.5 µM. 0.2% of 330,000 active. AID 504810, 2011;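 active means activity change below a set negative limit, meaning inhibition stronger than a set level, cut at about -70% in these data; inconclusive means activity change between two set negative limits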; further: on the % scale 0 is the no-effect control and ±100 the full control effect
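Freshly harvested TSHR cells receive pin-tooled compound, then EC80 TSH at 4nM final. After 2 hours at 37 deg C, antibody in lysis buffer and cAMP-d2 are added; 30 minutes at ambient temperature precede the HTRF read.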
gsp antag = qHTS for Antagonists of gsp, the Etiologic Mutation Responsible for Fibrous Dysplasia/McCune-Albright Syndrome: qHTS | Potency, µM (titrated, usually from 76.9 µM), inactives show at the top dose activity change, negative = inhibition, hits mostly inhibitors | gsp-mutant cells, cAMP HTRF, 30 min | 0.4% of 340,000 active; calls by dose curve; cell line not stated here;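 further: intracellular cAMP measured with PDE inhibitor Ro 20-1724 present during compound exposure; potency means the concentration at half of the fitted maximal effect; on the % scale 0 is the no-effect control and ±100 the full control effect; nearly all actives have a fitted effect of over 65% in size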
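Measurement of cellular cAMP by homogeneous time-resolved fluorescence following a 30 min compound exposure at 37C. The PDE inhibitor […] was present throughout; the assay buffer was DPBS with 0.05% BSA and 0.005% Tween 20.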
TCR act = Activators of T cell receptors: qHTS campaign; 330,000 tested, under 10 active; Potency, µM (series often up to 9.22 µM), without a hit: top-dose activation of IL-2 secretion, usual class: activators; AID 504894, 2011; primary human leukocytes, anti-CD3, IL-2 HTRF, 48 h; active means well fitted activation curve with a large enough effect; inconclusive means small, poorly fitted or top-dose-only effect, or another doubt; inactive means no such curve, though single readings can be large or run the other way; further: % of control where 0% means no effect
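Primary human leukocytes receive a-CD3 beads and test compound and are incubated 48 hr. Secreted IL-2 is then assayed by HTRF, measuring 665nm acceptor emission after 320nm excitation of the europium donor.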
gsp agonist = qHTS for Agonist of gsp, the Etiologic Mutation Responsible for Fibrous Dysplasia/McCune-Albright Syndrome: qHTS; gsp mutant cells, cAMP HTRF, 30 min; Potency, µM (doses to about 76.9 µM), inactives show at the highest dose activation (cAMP increase), usual class: activators; 0.13% of 340,000 active; active means well fitted activation curve with a large enough effect; inconclusive means small, poorly fitted or top-dose-only effect, or another doubt; inactive means no such curve, though single readings can be large or run the other way; cell line not stated here;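 further: phosphodiesterase inhibitor Ro 20-1724 added with compounds to block cAMP breakdown; potency means the concentration at half of the fitted maximal effect; nearly all actives have a fitted effect of over 60% in size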
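Cells in DMEM/10% FBS with G418 were pretreated with compounds in DMSO plus […] (300 uM stock) for 30 min at 37C. cAMP was measured by HTRF (cAMP-d2 plus anti-cAMP antibody-K) after 30 min at room temperature.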
* hit, by the source's call; [ ] = remark or other dose. A selection: hits, their analogues and other compounds. The true share with any hit is near 0.63%.

O=C(Nc1nc2ccc(F)cc2s1)C1CCN(S(=O)(=O)c2cc([N+](=O)[O-])ccc2Cl)CC1 was read as Pin1 inhibitor -21.0%, TSHR antag -92.4*, gsp antag -25.5%, TCR act 2.7% and gsp agonist -6.5%.
CC(C)C(=O)N1CCN(c2ccc(NC(=O)c3cccs3)cc2)CC1 was read as Pin1 inhibitor -15.4%, TSHR antag -12.9, gsp antag inconclusive, TCR act -3.9%[46.1 µM] and gsp agonist 10.8%.
CCOC(=O)C(=CNc1ccc2c(c1)c1ccccc1n2CC)C(=O)OCC was read as Pin1 inhibitor -0.5%, TSHR antag -49.5, gsp antag 31.6µM*, TCR act -1.4% and gsp agonist 0.8%.
For CCc1ccc(Nc2n[n+](-c3ccccc3)c(-c3c(Cl)cccc3Cl)s2)cc1 the results were Pin1 inhibitor -3.7%, TSHR antag -15.5, gsp antag 31.6µM* and TCR act -0.6%.
Cc1cc(N2CCCC2=O)cc(C)c1S(=O)(=O)NCCOc1ccc(C(C)(C)C)cc1 was read as Pin1 inhibitor 1.1%, TSHR antag -21.9, gsp antag 25.1µM*, TCR act -0.4%[46.1 µM] and gsp agonist -13.9%.
`CCN(CC)S(=O)(=O)c1cc([N+](=O)[O-])ccc1NNC(=O)Nc1ccc(F)cc1` gave Pin1 inhibitor inconclusive, TSHR antag -8.4, gsp antag 50.1µM*, TCR act 1.5% and gsp agonist 10.6%.
Screening CCN1C(=O)S/C(=C/c2cn(C)c3ccccc23)C1=O returned Pin1 inhibitor -3.2%, TSHR antag -10.3, gsp antag 9.3%, TCR act -18.6%[46.1 µM] and gsp agonist -39.2%.
Screening Cc1nnc2sc(SCC(=O)N3CCCCC3)nn2c1=O returned Pin1 inhibitor -5.1%, TSHR antag -1.0, gsp antag 9.5%, TCR act -3.7% and gsp agonist 28.2µM*.
For Cc1ccc(CNC(=O)CSc2nnc3c(n2)[nH]c2ccccc23)cc1 the results were Pin1 inhibitor 14.5%, TSHR antag -82.0*, gsp antag -0.1%, TCR act 9.4% and gsp agonist 4.9%.
Screening N/C(Cc1ccc([N+](=O)[O-])cc1)=N\OC(=O)Cc1ccccc1 returned Pin1 inhibitor -1.0%, TSHR antag -8.2, gsp antag 7.5%, TCR act 18.3%[46.1 µM] and gsp agonist -27.1%.
For CC(=O)c1cc2c(cc1NS(=O)(=O)c1ccc(C)cc1)OCCO2 the results were Pin1 inhibitor -3.8%, TSHR antag -1.2, gsp antag 8.5%, TCR act -2.3% and gsp agonist 13.1%.
For c1ccc2c(c1)[nH]c1c(N3CCC4(CC3)OCCO4)ncnc12 the results were Pin1 inhibitor 0.9%, TSHR antag -18.3, gsp antag 31.6µM*, TCR act -19.3% and gsp agonist -26.3%.
`CCCCCn1c(N2CCCC2)nc2c1c(=O)n(C)c(=O)n2C` gave Pin1 inhibitor -6.8%, TSHR antag 1.8, gsp antag inconclusive and gsp agonist 6.6%[15.4 µM].
For COc1ccc(C(=O)Nc2ccc(NC(=O)c3cccs3)cc2)cc1OC the results were Pin1 inhibitor -1.7%.
For COc1ccc(-c2cc3nc4n(c(=O)c3s2)CCC4)cc1 the results were Pin1 inhibitor -1.2%, TSHR antag -7.3, gsp antag 4.9%, TCR act -3.5% and gsp agonist 15.8µM*.
For COc1ccc(Nc2nc(N3CCCC3)c3ccccc3n2)cc1 the results were Pin1 inhibitor -6.2%, gsp antag -9.5%, TCR act 1.9% and gsp agonist 7.6%.
COc1ccc(OCC(=O)Nc2ccc(C(=O)Nc3ccccc3C(=O)O)cc2)cc1 was read as Pin1 inhibitor -3.1%, TSHR antag -23.0, gsp antag 39.8µM*, TCR act -7.2% and gsp agonist 16.4%.
For O=C1c2ccccc2C(=O)N1CC1c2ccccc2CCN1S(=O)(=O)c1cnc[nH]1 (centres undefined) the results were Pin1 inhibitor 2.0%, TSHR antag -7.9, gsp antag -8.9%, TCR act 1.8% and gsp agonist -10.1%.

Bioassay records deposited in PubChem by National Center for Advancing Translational Sciences (NCATS).
